# Assay outcomes (PubChem)
# This is a sample that favours compounds with a hit; in the whole collection about 1.5% have one here.
# RAD54 inh – RAD54 (human) branch migration inhibition. RAD54 Holliday junction branch migration, FAM/BHQ fluorescence. inhibition, % at 10.4 µM. hit rate 0.14% among 360,000. AID 602329;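 active = mean normalized replicate activity at least 40 and at least half of replicates scoring 40 or more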;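 also: 0% = median of neutral control wells and 100% = median of positive control wells; inhibitors cause a drop in the FAM fluorescence signal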
# Target sequence (Q92698 whole entry, looked up): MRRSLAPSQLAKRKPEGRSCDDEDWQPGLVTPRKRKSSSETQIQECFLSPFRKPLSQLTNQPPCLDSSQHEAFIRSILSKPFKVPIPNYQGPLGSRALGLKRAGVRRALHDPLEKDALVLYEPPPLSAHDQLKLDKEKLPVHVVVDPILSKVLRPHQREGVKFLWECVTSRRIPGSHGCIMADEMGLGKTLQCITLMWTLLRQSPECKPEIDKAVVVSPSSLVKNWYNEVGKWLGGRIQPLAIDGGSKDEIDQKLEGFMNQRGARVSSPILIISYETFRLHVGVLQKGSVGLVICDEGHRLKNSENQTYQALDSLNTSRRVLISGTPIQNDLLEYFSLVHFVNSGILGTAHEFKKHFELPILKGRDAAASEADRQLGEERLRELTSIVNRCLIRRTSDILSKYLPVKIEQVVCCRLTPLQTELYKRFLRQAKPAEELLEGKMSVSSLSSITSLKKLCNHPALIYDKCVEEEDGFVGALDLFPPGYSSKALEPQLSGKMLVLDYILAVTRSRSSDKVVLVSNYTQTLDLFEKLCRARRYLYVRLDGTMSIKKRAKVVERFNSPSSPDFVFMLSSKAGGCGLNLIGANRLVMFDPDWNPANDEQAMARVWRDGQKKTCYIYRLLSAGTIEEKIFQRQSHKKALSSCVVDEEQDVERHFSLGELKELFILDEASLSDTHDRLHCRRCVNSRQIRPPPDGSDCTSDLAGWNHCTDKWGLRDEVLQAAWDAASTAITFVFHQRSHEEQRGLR
# miR-122 sensor – inhibitors of miR-122 in Huh7 cells; Huh7 miR-122 Renilla luciferase sensor, 48 h; neutral wells = 0, positive control = 100; activation (reporter increase), % at 12.5 µM; hit rate 0.3% among 340,000; AID 602342;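 active = mean replicate activation score at least 90 and every replicate individually at or above 90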;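 also: higher luciferase means less miR-122 activity so hits act as miR-122 inhibitors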
# N-glyco inh – blocks N-linked glycosylation in D54 reporter cells; D54 ERlucT glycosylation luciferase reporter, 24 h; percent of 100 nM tunicamycin response; reporter increase, % at 12.5 µM; hit rate 0.23% among 360,000; AID 588692;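 active = mean luciferase reporter signal, scaled so untreated is 0 and the glycosylation-blocking control 100, at or above a set limit in every replicate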;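 also: luciferase carries N-glycosylation sites so blocking glycosylation raises the light; 0% = median of neutral control wells and 100% = median of 100 nM tunicamycin wells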
# FID counter – fluorescent intercalator displacement, NS3 helicase counter-screen; DNA fluorescent intercalator displacement, fluorescence; inhibition, % at 7.9 µM; hit rate 0.17% among 290,000; in the data active = inhibition above about 37%;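 also: 0% = vehicle and 100% = reference compound; higher means more ethidium bromide displaced from hairpin DNA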
# CendR NRP1 mod – modulators of CendR peptide binding to human neuropilin-1. inhibition, % at 25 µM. hit rate 0.85% among 360,000. AID 602438. FAM-RPARPAR peptide binding to NRP-1, fluorescence polarization;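 active = inhibition or corrected inhibition above about 18%, plus a signal ratio from 0.5 to 1.5, limit read from the data, passing the limit was not always enough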
# RAD52 inh – RAD52 (human) annealing inhibition. P43351. recombinant RAD52 DNA annealing, FRET fluorescence. inhibition, % at 18.7 µM. hit rate 0.46% among 360,000. AID 651710;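 active = every replicate showing at least 50% inhibition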
# * hit, by the source's call; x = no result given; ! = not active in a repeat; [ ] = remark or other dose.
SMILES,RAD54 inh,miR-122 sensor,N-glyco inh,FID counter,CendR NRP1 mod,RAD52 inh
Cc1cc(F)ccc1S(=O)(=O)Nc1ccccc1C(=O)Nc1ncn[nH]1,-7,0,-4,-18,19*,x
CCOC(=O)[C@H]1[C@H]2COc3ccc(OC)cc3[C@@H]2N2C(=O)c3cc(OC)c(OC)cc3NC(=O)[C@@]12C,15,-8,31*,x,-4,1
Cc1noc(C)c1NC(=O)N(C)C[C@@H]1Oc2ncc(C#CC(C)(C)O)cc2C(=O)N([C@H](C)CO)C[C@@H]1C,-12,-6[16.7 µM],x,x,x,3
CCN(CC)C(=O)Cn1cc(C(=O)C(=O)N2CCN(c3ccccc3)CC2)c2ccccc21,-4,x,-2,-49,25*,-1
C[C@@H]1CN([C@@H](C)CO)C(=O)c2cc(NC(=O)CCCN(C)C)ccc2O[C@@H](C)CCCCO[C@H]1CN(C)C(=O)CCCN(C)C,x,x,x,x,x,22
O=C(CC1CC1)N[C@H]1CC[C@H](CCNS(=O)(=O)c2ccc(Cl)cc2)O[C@@H]1CO,-1,x,x,x,x,-7
O=C(/C=C/c1ccc(O)c(O)c1)c1ccccc1O,0,-13,6,4,19,-48
C[C@H]1CN([C@@H](C)CO)S(=O)(=O)c2ccc(C#CCN(C)C)cc2O[C@@H]1CN(C)C(=O)C1CCC1,0,17[16.7 µM],x,x,x,-26
Cc1ccccc1-n1ncc2c1CC(C)(C)CC2NC(=O)c1ccncc1 (configuration not stated),6,-5,4,-26,44*,-6
O=C(Cn1cc(C(F)(F)F)cc(Cl)c1=O)Nc1cc(S(=O)(=O)N2CCOCC2)ccc1Cl,9,-13,4,-2,22*,-8
O=C(C[C@@H]1CC[C@@H](NC(=O)c2ccncc2)[C@@H](CO)O1)NCc1ccncn1,x,x,x,x,x,-15
CC1(C)c2ccccc2C(=O)c2ccccc21,4,-4,-1,x,34*,-54
COC(=O)C[C@@H]1C[C@@H]2c3cc(NS(=O)(=O)c4cccc(OC)c4)ccc3O[C@@H]2[C@H](CO)O1,4,-4[16.7 µM],x,x,x,-9
Cc1[nH]nc2c1C(c1ccc(-c3ccccc3C#N)o1)C(C#N)=C(N)O2 (configuration not stated),0,-5,25*,-5,-7,x
O=C(CSc1nnc2ccccn12)Nc1ccc2c(c1)OCO2,x,x,3,-3,11,-4
CCCCc1cn([C@@H](CCCCN)C(=O)N2CCNCC2)nn1,-12,-1,2,6,22*,-78
CCCN(C(=O)CSCc1ccc(Cl)cc1)c1c(N)n(Cc2ccccc2)c(=O)[nH]c1=O,-3,-1,1,x,27*,-23
Cc1nc2cc(C(=O)O)ccc2n1C1CCCCC1,-11,-4,0,-2,0,0
CCCCN1C(=O)NC(NC(=O)c2ccco2)(C(F)(F)F)C1=O (configuration not stated),-4,-3,2,0,5,x
O=C(NCC1COc2ccccc2O1)Nc1ccccc1F (configuration not stated),5,7,-1,-2,19*,x
COc1ccc(OC)c(NC(=O)C2CC(=O)N(c3ccc(Br)cc3)C2)c1 (configuration not stated),-3,-3,0,-10,26*,x
C/C=C/c1cnc2c(c1)C(=O)N([C@@H](C)CO)C[C@H](C)[C@@H](CN(C)S(=O)(=O)c1ccccc1F)O2,-2,41[16.7 µM],x,x,x,6
C[C@@H]1CN([C@@H](C)CO)S(=O)(=O)c2ccc(C#Cc3ccc(F)cc3)cc2O[C@H]1CN(C)C(=O)CN(C)C,12,9[16.7 µM],x,x,x,55*
CC(=O)N1CCN(C(=O)c2ccc(NS(=O)(=O)c3cc(C)ccc3C)cc2)CC1,x,x,-1,x,0,-13
COc1ccccc1Oc1ccc(S(=O)(=O)N2CCOCC2)cc1S(=O)(=O)N1CCOCC1,1,x,-1,-36,27*,x
SMILES,RAD54 inh,miR-122 sensor,N-glyco inh,FID counter,CendR NRP1 mod,RAD52 inh
C[C@H](CO)N1C[C@H](C)[C@H](CN(C)S(C)(=O)=O)Oc2ccc(NC(=O)Cc3cn(C)c4ccccc34)cc2C1=O,3,10[16.7 µM],x,x,x,12
O=C1N=C(N2CCc3ccccc3C2)S/C1=C\c1cccc(O)c1,-11,109*,2,-24,-14,x
C[C@@H]1CN([C@H](C)CO)C(=O)c2cc(NC(=O)c3ccccc3)ccc2O[C@@H](C)CCCCO[C@@H]1CN(C)Cc1ccc(C(=O)O)cc1,-2,6[16.7 µM],x,x,x,3
COc1ccc(N(C(=O)c2cccnc2)S(=O)(=O)c2ccccc2)cc1,-2,9,-1,-13,24*,-10
Nc1ccc(N2CCCCC2)c2nonc12,-1,-6,1,0,29*,-11
CC1(C)CN(O)CCN1O,x,x,1,-3,25*,-5
CCC(=O)N1CC2(CCN(C(=O)Nc3ccc(F)cc3)CC2)c2c([nH]c3cc(OC)ccc23)[C@H]1CO,x,x,x,x,x,2
Cc1cc(C(=O)COC(=O)CNC(=O)c2ccc(Cl)c(Cl)c2)c(C)n1Cc1ccco1,8,-1,0,-3,-2,-31
COc1ccc(N2C(=O)CC(N3CCN(c4ccc(Cl)cc4)CC3)C2=O)cc1 (configuration not stated),4,-3,-1,-29,8,-3
CC(=O)NC1C(=O)N(CCc2ccccc2)c2ccc(Br)cc21 (configuration not stated),-4,-1,-2,-6,35*,-13
Cc1ccc(-n2c(-c3ccc(Br)cc3)c[n+]3c2CCc2ccc4cccnc4c2-3)cc1,88*,-7,40*,14,-15,x
O=C1NC(c2cccc3ccccc23)Nc2ccccc21 (configuration not stated),x,150*,20,x,14,-12
COC/C=C/C1=CC2=CC(=O)C(C)(OC(=O)c3cnc4ccccc4n3)C(=O)C2=CN1C1CC1 (configuration not stated),-5,0,-1,x,-20,-9
CCS(=O)(=O)N1CC(=O)N2[C@H](CO)[C@@H](c3ccc(C#CCC(C)C)cc3)[C@@H]2C1,x,x,x,x,x,-8
COCC#Cc1ccc([C@H]2[C@H](CO)N3CCCCN(C(=O)CN(C)C)C[C@@H]23)cc1,-6,-2[16.7 µM],x,x,x,11
CCc1ccc(NC(=O)C(CC)Sc2nc3cc4c(cc3c(=O)n2Cc2ccco2)OCO4)cc1 (configuration not stated),0,139*,5,4,-16,x
CC(=O)c1cccc(NC(=O)C(C)N2CCc3ccccc3C2)c1 (configuration not stated),-11,128*,-1,-12,3,-28
C#CC[N+](C)(C)CCCCCCCC,x,x,18,1,3,-14
